Data: PubChem BioAssay AID651899 (Broad Institute, 2012)
Results with a measured potency or affinity are listed apart. Unmarked numbers belong to inactive results. How the calls were made is not given here.

Experiment: HEK293 cell viability loss – plate reader, cherry-pick, cytotoxicity control, dose response (AID 651899);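 further: cells exposed to compound for 48 hours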
Details: series mostly up to 26 µM; activity change, negative = cytotoxicity: at the top concentration

Compared with `COc1cc2c3cc1Oc1cc(ccc1O)C[C@@H]1c4c(cc(OC)c(O)c4Oc4cccc(c4)C[C@@H]3N(C)CC2)CC[N+]1(C)C`, `COc1ccc2c(c1)c(C(=O)CN1CCC3(CC1)OCCO3)c(C)n2Cc1ccccc1` is lower in “activity change, negative = cytotoxicity” value: 4.48% for the first, -14% for the second.

Going from `O=[N+]([O-])c1ccc(C[n+]2c(-c3ccccc3)cc(-c3ccccc3)cc2-c2ccccc2)cc1` to `CCc1nc2ccc(Br)cc2c(=O)n1-c1ccccc1C(F)(F)F`, the “activity change, negative = cytotoxicity” value falls from 29.9% to -8.64%.

Compared with `Cc1nc2nc(SCC(=O)N3CCC4(CC3)OCCO4)nn2c(C)c1Cc1ccccc1`, `O=c1[nH]c(N2CCN(Cc3ccc4c(c3)OCO4)CC2)nc2c1CCC2` is lower in “activity change, negative = cytotoxicity” value: 5.47% for the first, -2.79% for the second.

In the case of `CC(=O)N1CCN(c2ccc([N+](=O)[O-])cc2C=C2C(=O)NC(=O)NC2=O)CC1`, the “activity change, negative = cytotoxicity” value is reported as -7.17%.
